# A number with no mark means an inactive call.
# Assays:
# Assay in all cases: log2 ratio of Biotin-Ahx-Ub-VS probe labelling (fragment/DMSO); higher = less target engagement (more negative = stronger competition), active = hit call of the paper (q ≤ 0.05, log2 ratio ≤ -1)
# Conditions in all cases: compound concentration: 200 uM; treatment time: 3 h
# ALG13 = molecular target: T1, ALG13 (UniProt Q9NP73)
# T1 sequence (whole entry): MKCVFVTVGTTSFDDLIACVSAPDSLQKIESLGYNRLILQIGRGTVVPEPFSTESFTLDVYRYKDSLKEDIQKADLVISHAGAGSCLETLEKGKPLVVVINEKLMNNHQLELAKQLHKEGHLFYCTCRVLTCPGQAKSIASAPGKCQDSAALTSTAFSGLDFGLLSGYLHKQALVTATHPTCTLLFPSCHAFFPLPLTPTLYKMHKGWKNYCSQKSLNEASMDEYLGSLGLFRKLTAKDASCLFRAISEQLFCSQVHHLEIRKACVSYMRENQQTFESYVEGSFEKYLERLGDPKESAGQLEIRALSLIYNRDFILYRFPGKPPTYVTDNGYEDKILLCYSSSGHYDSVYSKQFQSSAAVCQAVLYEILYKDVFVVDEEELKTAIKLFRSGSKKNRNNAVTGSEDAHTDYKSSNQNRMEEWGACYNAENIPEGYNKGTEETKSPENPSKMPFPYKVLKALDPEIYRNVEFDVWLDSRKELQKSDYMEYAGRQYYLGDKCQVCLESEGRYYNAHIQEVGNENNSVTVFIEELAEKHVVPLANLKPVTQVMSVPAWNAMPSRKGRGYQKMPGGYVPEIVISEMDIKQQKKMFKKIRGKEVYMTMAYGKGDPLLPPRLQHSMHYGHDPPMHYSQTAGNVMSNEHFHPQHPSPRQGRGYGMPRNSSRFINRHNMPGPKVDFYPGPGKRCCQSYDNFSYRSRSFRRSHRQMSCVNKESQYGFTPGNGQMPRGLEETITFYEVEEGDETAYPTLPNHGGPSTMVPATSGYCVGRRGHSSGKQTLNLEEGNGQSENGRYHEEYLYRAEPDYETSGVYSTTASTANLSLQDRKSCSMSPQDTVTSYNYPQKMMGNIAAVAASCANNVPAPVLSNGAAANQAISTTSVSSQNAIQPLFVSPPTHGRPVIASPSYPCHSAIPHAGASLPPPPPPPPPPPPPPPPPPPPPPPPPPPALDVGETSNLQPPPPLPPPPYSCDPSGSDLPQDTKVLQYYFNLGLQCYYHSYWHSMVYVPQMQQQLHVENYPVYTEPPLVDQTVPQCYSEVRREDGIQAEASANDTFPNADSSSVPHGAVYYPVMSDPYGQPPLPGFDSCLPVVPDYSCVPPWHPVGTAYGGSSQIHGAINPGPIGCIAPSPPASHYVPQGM
# How it was run: (§1)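 HEK293T lysate (495 µg per sample, in Tris/CHAPS/IGEPAL buffer with protease inhibitors) was treated in triplicate with fragment at 200 µM or with DMSO for 3 h. It was then treated with Biotin-Ahx-Ub-VS (0.5 µM final) for 1 h. Labelled DUBs were NeutrAvidin-enriched, digested with LysC and trypsin, and run by diaPASEF LC-MS/MS. Spectronaut label-free quantities were global-median-normalised. Values are average log2 ratios fragment/DMSO by unpaired t-test, using proteins with ≥2 unique peptides.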
# ATXN3 = ATXN3 (UniProt P54252)
# How it was run: as §1
# BAP1 = molecular target: T2, BAP1 (UniProt Q92560)
# T2 sequence (whole entry): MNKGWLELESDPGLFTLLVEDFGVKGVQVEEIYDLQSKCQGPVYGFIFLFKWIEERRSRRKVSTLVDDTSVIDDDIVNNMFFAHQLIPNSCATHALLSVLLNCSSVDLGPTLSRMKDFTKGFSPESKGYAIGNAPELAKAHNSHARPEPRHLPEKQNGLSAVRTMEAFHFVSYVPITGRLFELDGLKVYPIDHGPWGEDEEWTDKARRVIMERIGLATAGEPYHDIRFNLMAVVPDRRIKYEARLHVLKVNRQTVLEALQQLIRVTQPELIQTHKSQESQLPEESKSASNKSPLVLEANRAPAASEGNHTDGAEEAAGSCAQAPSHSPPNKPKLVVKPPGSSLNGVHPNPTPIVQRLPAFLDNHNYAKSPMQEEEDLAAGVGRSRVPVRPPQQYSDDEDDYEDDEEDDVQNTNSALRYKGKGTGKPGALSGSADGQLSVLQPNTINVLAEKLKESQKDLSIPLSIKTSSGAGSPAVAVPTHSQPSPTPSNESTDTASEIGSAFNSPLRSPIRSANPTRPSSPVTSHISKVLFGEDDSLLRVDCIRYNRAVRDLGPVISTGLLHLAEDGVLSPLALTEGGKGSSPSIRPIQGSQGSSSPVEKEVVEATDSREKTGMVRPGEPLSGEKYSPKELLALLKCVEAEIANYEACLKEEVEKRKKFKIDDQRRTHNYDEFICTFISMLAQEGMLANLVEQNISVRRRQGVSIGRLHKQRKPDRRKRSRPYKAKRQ
# How it was run: as §1
# EIF3F = EIF3F (UniProt O00303)
# How it was run: as §1
# EIF3H = EIF3H (UniProt O15372)
# How it was run: as §1
# FAM105A = molecular target: T3, FAM105A (UniProt Q9NUU6)
# T3 sequence (whole entry): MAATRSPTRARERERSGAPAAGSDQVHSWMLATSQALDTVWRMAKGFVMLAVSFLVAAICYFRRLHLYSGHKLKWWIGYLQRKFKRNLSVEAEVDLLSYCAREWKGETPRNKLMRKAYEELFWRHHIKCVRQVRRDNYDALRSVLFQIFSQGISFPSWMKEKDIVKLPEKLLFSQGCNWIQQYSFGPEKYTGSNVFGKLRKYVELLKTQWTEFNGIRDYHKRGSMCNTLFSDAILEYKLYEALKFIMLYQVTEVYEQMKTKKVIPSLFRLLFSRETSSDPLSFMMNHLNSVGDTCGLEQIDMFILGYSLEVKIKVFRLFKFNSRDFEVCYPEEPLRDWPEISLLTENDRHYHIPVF
# How it was run: as §1
# OTUB1 = OTUB1 (UniProt Q96FW1)
# How it was run: as §1
# OTUD4 = molecular target: T4, OTUD4 (UniProt Q01804)
# T4 sequence (whole entry): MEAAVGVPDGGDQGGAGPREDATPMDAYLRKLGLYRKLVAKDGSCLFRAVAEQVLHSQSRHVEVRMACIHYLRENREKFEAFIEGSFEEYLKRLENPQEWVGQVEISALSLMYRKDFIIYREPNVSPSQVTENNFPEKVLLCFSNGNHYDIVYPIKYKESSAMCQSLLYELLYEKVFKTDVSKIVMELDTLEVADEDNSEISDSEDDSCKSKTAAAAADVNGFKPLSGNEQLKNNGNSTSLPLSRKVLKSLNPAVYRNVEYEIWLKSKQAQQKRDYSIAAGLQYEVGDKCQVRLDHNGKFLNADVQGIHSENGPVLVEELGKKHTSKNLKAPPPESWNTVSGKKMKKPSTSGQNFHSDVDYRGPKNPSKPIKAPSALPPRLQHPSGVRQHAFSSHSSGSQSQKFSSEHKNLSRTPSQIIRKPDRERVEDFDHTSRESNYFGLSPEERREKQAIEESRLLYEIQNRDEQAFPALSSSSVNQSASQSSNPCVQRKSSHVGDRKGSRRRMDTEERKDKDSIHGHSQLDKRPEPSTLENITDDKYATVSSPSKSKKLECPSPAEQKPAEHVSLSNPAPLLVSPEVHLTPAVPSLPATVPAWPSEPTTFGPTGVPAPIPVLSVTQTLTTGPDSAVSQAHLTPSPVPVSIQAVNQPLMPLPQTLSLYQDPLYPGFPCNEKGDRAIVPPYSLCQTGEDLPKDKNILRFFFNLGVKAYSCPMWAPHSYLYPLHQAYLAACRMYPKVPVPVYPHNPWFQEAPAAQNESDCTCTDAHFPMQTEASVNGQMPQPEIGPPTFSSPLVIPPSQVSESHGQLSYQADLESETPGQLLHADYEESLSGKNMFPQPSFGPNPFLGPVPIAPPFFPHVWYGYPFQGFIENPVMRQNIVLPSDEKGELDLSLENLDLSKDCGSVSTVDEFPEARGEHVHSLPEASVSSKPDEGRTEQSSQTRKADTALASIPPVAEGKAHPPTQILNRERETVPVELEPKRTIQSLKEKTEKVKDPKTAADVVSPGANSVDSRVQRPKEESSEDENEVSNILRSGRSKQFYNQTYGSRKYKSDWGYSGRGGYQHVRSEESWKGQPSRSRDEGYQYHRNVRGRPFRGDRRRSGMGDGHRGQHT
# How it was run: as §1
# OTUD5 = molecular target: T5, OTUD5 (UniProt Q96G74)
# T5 sequence (whole entry): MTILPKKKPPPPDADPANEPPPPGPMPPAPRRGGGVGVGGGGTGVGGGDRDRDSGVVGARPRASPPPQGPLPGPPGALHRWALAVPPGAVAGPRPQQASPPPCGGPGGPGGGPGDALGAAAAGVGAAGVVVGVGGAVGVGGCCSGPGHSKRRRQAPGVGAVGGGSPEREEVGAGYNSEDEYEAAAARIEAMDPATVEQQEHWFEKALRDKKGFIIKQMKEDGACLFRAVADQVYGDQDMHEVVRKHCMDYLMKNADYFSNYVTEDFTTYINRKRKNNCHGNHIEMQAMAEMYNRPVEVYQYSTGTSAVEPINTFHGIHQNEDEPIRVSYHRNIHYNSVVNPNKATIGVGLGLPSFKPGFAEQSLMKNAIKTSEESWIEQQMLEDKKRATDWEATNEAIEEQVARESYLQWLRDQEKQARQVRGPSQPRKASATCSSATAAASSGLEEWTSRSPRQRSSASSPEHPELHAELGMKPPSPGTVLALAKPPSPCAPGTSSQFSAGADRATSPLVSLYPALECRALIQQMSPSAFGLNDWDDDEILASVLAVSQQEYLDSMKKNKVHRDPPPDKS
# How it was run: as §1
# Chain of ATXN3 (P54252 whole entry): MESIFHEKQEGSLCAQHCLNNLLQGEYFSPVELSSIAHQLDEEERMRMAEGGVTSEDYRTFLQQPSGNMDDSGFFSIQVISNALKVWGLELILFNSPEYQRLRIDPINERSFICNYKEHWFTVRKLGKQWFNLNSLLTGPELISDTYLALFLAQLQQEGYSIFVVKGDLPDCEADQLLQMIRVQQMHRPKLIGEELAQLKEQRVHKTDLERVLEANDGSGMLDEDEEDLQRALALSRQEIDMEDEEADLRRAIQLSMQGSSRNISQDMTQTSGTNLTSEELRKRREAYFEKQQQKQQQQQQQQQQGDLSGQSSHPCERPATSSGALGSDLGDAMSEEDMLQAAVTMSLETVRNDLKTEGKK
# Chain of OTUB1 (Q96FW1 whole entry): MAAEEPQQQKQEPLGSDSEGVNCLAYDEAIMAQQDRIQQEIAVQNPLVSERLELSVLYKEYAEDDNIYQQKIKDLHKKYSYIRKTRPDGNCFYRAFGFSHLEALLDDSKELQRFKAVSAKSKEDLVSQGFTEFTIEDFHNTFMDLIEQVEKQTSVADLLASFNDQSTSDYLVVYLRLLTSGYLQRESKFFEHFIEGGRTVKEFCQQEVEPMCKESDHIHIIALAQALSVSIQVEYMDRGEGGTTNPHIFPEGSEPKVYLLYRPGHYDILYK
# Chain of EIF3F (O00303 whole entry): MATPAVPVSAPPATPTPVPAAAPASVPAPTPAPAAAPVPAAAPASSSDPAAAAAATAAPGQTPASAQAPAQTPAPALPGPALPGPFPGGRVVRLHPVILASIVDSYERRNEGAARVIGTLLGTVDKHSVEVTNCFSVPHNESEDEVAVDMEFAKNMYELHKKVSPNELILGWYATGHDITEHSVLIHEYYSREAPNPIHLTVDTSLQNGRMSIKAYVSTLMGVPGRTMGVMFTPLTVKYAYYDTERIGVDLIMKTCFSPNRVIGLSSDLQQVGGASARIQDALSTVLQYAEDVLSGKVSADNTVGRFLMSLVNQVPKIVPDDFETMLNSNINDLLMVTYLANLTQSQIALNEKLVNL
# Chain of EIF3H (O15372 whole entry): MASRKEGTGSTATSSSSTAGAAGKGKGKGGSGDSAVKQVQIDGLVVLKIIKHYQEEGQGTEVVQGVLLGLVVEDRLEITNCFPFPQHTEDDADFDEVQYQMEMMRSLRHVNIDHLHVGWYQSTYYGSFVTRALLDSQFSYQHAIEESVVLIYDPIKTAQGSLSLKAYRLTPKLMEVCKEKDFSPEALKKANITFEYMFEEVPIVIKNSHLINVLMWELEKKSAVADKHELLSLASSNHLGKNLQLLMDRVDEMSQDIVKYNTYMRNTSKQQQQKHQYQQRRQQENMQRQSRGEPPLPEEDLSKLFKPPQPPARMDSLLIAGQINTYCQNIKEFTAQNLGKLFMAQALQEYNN
compound,measurement,setting,value
O=C(CCl)NCc1noc(C2CC2)n1,log2 ratio of Biotin-Ahx-Ub-VS probe labelling,ALG13,0.174
same,log2 ratio of Biotin-Ahx-Ub-VS probe labelling,ATXN3,-0.198
same,log2 ratio of Biotin-Ahx-Ub-VS probe labelling,BAP1,-1.08 (active)
same,log2 ratio of Biotin-Ahx-Ub-VS probe labelling,EIF3F,-0.262
same,log2 ratio of Biotin-Ahx-Ub-VS probe labelling,EIF3H,0.143
same,log2 ratio of Biotin-Ahx-Ub-VS probe labelling,FAM105A,0.00371
same,log2 ratio of Biotin-Ahx-Ub-VS probe labelling,OTUB1,-0.305
same,log2 ratio of Biotin-Ahx-Ub-VS probe labelling,OTUD4,-0.405
same,log2 ratio of Biotin-Ahx-Ub-VS probe labelling,OTUD5,-0.391
